# Assay results: the supplement of paper PMC11001985
# Values without a mark were called inactive.
# Compound: C#CCNC(=O)CCSSCCC(=O)NCCc1ccc(C=O)c(C=O)c1
# Assay: lysine labeling ratio R10:1 (500 µM / 50 µM probe), SILAC-ABPP in living cells; higher = lower intrinsic lysine reactivity toward the probe, active = 2 or less
# Details: HeLa; probe concentrations 500 vs 50 µM
# Summary of the method: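 R, given per lysine, is the filtered median high-probe/low-probe MS1 peptide ratio, with the median then taken across forward and reverse replicates. Cells were living SILAC light and heavy HeLa cells in PBS at room temperature, labelled with 50 µM or 500 µM of an alkyne-tagged, disulfide-linked lysine probe. The ceiling applied is 20.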
# Sequence of UniProt P56199 (P56199 whole entry): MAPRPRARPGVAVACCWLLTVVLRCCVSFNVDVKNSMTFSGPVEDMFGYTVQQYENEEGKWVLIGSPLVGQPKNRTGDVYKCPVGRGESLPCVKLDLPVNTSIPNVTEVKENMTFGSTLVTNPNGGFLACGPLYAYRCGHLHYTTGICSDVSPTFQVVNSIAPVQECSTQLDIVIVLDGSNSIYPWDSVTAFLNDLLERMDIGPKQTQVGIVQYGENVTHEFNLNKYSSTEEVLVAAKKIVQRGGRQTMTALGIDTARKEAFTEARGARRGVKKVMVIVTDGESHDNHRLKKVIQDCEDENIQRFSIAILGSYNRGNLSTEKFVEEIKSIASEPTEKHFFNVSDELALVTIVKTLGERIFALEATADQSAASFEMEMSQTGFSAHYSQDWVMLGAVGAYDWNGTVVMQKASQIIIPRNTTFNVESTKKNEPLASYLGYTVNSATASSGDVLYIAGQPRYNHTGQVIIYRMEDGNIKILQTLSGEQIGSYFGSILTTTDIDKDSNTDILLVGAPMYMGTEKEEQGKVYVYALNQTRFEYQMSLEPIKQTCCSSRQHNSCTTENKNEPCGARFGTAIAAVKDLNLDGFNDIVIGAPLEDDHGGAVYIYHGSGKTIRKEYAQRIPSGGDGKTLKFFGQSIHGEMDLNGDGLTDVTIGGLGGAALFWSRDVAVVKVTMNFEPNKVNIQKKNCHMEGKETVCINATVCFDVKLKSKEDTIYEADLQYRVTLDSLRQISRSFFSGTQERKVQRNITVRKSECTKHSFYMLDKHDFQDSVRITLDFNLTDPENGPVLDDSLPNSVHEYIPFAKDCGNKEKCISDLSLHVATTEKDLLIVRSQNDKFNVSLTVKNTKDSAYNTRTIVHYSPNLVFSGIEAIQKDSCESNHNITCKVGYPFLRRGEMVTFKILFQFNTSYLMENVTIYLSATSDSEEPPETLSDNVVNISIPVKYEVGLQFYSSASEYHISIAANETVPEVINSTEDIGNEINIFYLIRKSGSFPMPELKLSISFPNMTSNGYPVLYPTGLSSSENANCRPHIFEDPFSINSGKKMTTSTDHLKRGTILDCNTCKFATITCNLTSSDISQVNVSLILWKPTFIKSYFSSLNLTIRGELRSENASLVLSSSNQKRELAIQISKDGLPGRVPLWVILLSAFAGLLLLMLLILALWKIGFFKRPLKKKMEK
# Sequence of UniProt Q9H307 (Q9H307 whole entry): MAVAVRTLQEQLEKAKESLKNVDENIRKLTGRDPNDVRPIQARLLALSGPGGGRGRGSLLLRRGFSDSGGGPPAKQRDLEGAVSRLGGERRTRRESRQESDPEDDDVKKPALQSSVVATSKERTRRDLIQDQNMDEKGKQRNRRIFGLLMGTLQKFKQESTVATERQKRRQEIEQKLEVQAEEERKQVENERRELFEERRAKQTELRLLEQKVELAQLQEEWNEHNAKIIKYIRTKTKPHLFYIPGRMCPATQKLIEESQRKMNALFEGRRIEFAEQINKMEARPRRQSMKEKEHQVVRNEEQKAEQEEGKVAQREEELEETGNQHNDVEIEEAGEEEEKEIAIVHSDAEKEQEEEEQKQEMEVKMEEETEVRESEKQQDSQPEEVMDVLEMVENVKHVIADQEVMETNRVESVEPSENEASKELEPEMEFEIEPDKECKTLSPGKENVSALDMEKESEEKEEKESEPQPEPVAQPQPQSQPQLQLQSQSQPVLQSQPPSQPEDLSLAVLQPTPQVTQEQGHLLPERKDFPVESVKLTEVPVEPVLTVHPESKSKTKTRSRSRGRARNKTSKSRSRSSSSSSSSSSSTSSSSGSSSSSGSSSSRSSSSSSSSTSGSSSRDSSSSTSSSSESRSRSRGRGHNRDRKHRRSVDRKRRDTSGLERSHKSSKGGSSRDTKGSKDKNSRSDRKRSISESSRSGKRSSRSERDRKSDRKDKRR
# Sequence of UniProt P27348 (P27348 whole entry): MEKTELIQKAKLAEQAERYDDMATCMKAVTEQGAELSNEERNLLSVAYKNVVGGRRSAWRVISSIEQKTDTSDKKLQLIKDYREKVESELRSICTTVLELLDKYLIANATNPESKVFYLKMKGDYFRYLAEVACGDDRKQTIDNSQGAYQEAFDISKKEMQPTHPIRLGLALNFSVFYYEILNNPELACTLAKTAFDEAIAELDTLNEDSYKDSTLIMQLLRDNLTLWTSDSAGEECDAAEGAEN
# Sequence of UniProt P60842 (P60842 whole entry): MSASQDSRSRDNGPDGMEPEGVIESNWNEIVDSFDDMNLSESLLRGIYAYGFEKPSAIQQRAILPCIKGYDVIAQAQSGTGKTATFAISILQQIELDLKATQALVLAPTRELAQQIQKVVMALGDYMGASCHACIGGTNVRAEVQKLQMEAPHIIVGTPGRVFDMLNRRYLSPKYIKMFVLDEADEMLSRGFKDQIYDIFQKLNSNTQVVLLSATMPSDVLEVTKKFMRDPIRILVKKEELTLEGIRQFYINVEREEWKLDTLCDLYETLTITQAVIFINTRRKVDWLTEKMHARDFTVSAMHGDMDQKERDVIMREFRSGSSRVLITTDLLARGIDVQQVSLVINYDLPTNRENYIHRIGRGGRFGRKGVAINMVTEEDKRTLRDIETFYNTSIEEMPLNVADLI
# Sequence of UniProt O95573 (O95573 whole entry): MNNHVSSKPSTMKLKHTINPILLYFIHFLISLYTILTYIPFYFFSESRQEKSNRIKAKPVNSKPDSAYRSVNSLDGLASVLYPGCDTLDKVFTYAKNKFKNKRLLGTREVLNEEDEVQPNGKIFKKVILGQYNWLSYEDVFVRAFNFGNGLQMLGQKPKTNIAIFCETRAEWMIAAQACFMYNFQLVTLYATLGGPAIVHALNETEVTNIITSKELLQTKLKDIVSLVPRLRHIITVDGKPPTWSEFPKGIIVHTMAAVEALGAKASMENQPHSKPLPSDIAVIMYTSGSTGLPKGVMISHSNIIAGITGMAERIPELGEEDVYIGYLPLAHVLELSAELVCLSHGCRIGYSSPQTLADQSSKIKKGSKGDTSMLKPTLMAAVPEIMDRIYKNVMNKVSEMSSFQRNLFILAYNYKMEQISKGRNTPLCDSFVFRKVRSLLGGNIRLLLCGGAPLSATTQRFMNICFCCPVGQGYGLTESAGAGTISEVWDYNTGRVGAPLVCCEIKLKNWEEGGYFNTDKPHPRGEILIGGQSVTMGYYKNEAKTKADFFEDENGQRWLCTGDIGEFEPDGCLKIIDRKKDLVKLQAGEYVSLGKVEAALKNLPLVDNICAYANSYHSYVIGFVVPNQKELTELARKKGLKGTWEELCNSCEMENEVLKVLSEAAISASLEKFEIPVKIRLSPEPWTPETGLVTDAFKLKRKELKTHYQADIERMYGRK
# Sequence of UniProt Q9BVK6 (Q9BVK6 whole entry): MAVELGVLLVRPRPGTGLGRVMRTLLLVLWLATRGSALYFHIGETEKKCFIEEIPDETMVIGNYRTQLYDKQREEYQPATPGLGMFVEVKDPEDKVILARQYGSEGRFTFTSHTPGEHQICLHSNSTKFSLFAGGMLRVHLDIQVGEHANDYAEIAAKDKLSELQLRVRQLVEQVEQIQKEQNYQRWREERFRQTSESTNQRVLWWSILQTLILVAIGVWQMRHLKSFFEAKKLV
# Sequence of UniProt P17301 (P17301 whole entry): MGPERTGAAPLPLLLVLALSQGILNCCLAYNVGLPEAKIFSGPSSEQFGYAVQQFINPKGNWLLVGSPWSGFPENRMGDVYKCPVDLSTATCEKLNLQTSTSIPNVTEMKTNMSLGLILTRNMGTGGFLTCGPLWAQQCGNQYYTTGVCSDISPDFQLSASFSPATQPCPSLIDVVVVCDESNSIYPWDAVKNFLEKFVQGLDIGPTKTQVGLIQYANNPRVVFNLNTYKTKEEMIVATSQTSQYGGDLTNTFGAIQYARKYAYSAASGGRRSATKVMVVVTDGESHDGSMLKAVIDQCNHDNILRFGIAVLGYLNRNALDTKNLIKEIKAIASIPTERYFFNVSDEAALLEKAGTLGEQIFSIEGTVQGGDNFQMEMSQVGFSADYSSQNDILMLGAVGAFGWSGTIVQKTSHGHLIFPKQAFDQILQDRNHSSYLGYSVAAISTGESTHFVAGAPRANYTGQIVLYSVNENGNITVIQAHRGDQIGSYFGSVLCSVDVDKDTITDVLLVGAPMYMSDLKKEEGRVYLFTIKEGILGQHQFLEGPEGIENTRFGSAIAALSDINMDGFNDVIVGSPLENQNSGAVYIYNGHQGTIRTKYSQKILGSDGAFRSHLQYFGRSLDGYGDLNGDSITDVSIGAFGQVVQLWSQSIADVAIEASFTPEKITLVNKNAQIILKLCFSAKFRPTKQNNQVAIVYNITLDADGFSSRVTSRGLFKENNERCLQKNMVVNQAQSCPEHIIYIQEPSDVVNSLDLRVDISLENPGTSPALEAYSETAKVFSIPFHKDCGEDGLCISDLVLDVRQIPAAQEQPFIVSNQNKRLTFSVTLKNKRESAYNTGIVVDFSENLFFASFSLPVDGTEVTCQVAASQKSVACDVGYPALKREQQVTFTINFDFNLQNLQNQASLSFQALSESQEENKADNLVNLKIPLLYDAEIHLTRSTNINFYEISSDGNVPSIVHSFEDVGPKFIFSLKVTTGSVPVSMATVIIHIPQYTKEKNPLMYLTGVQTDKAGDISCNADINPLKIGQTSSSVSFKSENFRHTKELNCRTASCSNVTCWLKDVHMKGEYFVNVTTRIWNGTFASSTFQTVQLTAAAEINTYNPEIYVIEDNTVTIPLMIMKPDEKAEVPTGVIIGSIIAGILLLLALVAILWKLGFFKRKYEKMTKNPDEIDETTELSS
# Sequence of UniProt P78310 (P78310 whole entry): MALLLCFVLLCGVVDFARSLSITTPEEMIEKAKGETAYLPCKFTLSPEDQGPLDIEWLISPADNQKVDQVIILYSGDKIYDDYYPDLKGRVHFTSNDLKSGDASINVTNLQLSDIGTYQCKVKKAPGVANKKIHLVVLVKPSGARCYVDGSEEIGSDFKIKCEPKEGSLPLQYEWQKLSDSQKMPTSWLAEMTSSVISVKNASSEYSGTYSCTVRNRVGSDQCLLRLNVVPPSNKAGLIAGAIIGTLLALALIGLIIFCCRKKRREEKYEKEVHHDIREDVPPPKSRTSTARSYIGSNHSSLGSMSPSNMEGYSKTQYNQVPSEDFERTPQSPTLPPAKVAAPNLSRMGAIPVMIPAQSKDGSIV
row,Target,lysine labeling ratio R10:1
1,PA2G4 (lysine site: K22) (UniProt Q9UQ80),0.568 (active)
2,UniProt P21589 (lysine site: K326),1.17 (active)
3,CXADR (lysine site: K88) (UniProt P78310),1.11 (active)
4,TMED9 (lysine site: K71) (UniProt Q9BVK6),5.82
5,ITGA1 (lysine site: K1046) (UniProt P56199),0.547 (active)
6,ITGAV (lysine site: K338) (UniProt P06756),3.21
7,UniProt Q15149 (lysine site: K581),3.7
8,ACSL3 (lysine site: K222) (UniProt O95573),2.52
9,YWHAQ (lysine site: K80) (UniProt P27348),3.11
10,CPM (lysine site: K135) (UniProt P14384),0.991 (active)
11,XRCC6 (lysine site: K189) (UniProt P12956),4
12,PNN (lysine site: K202) (UniProt Q9H307),3
13,LAMB1 (lysine site: K1778) (UniProt P07942),1.01 (active)
14,UniProt P60842 (lysine site: K146),3.63
15,CLTC (lysine site: K1612) (UniProt Q00610),4.67
16,SFN (lysine site: K49) (UniProt P31947),5.33
17,C3 (lysine site: K1546) (UniProt P01024),4.18
18,ITGA2 (lysine site: K603) (UniProt P17301),1.54 (active)
19,COL5A1 (lysine site: K164) (UniProt P20908),3.25
20,CYR61 (lysine site: K203) (UniProt O00622),2.96
21,RPL14 (lysine site: K103) (UniProt P50914),3.31
22,UniProt P62913 (lysine site: K52),2.77
23,ACTR3 (lysine site: K42) (UniProt P61158),1.04 (active)
